Bioassay records (PubChem BioAssay)
Sampled rows, rich in hits. Any-hit rate of the full collection: about 10%.
HPGD block – HPGD (human) dehydrogenase inhibition | P15428 | purified HPGD, NADH fluorescence kinetic, PGE2 substrate | Potency, µM, for the others: top-dose activity change, negative = inhibition, usual class: inhibitors | 150,000 compounds, 4.3% hits; further: potency means the concentration at half of the fitted maximal effect
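NADH formation kinetics: reaction with 30 uM PGE2 and 1 mM NAD+ (final), 20 nM enzyme, Tris-HCl pH 8 with Tween 20, after 15 min compound preincubation at room temperature. Fluorescence change, last versus first of five reads.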
ALOX12 inhib – inhibitors of human 12-lipoxygenase (ALOX12); purified 12-hLO, xylenol orange hydroperoxide absorbance; P18054; Potency, µM (series often up to 57.1 µM), without a hit: top-dose activity change, negative = inhibition, most hits filed as inhibitors; 150,000 compounds, 0.12% hits; AID 1452; active means well fitted inhibition curve with a large enough effect; inconclusive means small, poorly fitted or top-dose-only effect; further: potency means the concentration at half of the fitted maximal effect; nearly all actives have a fitted effect of over 55% in size
Target sequence (P18054 whole entry, looked up): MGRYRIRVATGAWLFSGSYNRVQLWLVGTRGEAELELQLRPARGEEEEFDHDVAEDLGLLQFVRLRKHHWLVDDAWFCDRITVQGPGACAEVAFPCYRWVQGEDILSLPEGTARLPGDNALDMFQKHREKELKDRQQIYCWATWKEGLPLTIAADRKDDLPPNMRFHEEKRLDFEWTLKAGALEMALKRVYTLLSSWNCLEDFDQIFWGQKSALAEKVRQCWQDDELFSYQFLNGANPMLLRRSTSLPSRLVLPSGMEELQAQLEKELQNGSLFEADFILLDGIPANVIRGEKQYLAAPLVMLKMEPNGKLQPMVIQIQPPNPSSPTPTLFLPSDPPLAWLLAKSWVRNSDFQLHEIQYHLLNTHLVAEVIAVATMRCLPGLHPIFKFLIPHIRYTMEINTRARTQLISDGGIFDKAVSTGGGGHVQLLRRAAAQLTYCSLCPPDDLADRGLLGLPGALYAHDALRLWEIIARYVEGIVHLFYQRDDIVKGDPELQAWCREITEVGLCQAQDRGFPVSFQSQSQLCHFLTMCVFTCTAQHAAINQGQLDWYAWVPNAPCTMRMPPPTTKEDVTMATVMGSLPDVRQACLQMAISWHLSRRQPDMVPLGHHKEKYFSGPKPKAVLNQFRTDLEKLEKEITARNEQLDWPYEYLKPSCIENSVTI
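Hydroperoxide formation by human 12-lipoxygenase from 40 uM arachidonic acid was followed colorimetrically via ferric-xylenol orange complex, using the 573/405 nm absorbance ratio. Enzyme concentration was 150 nM, with 30 min reaction at room temperature.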
LMNA splice mod – modulators of lamin A splicing; Potency, µM (titrated, usually from 46.1 µM), without a hit: at the highest dose ratio change, negative = inhibition, usual class: inhibitors; HeLa LMNA splicing GFP/RFP minigene ratio, 48 h; AID 1487; 200,000 compounds, 0.01% hits; active means well fitted inhibition curve with a large enough effect in the signal ratio, with a control signal flat, not every such curve was filed as active; inconclusive means small, poorly fitted or top-dose-only effect, or effect the other way, or a change in a side signal; the % refers to the signal ratio; further: potency means the concentration at half of the fitted maximal effect
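S3 HeLa cells stably expressing lamin A-EGFP splicing minigene plus DsRed2, 600 cells/well, 48 h compound exposure at 37C. Laser-scanning cytometry; analysed as GFP (500-530 nm)/RFP (575-640 nm) total intensity ratio; 0.5% DMSO vehicle.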
PNC inhibitor – blocks assembly of the perinucleolar compartment; PC3M PTB-GFP, PNC prevalence imaging, 16 h; stronger effect = lower value; AID 2417; activity change (PNC), negative = inhibition, % at 10 µM; 140,000 compounds, 3.1% hits;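 active means readout at or below -70, meaning at least 70% loss of cells showing the perinucleolar compartment, a nuclear body marking cancer cells; inconclusive means readout between -30 and a set limit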;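 further: plate controls were DMSO wells for no effect and camptothecin positive control wells for full effect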
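Compounds are pinned in duplicate onto adhered PC3M cells stably expressing GFP-tagged PTB and incubated 16 h at 37 C. Cells are then fixed, nuclei stained with Hoechst, and PNC-positive cells counted.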
ALDH1A1 inh – ALDH1A1 (human) enzyme inhibition; Purified ALDH1A1, NADH fluorescence, propionaldehyde substrate; Potency, µM (top dose mostly 75.3 µM), without a hit: at the highest dose activity, negative = inhibition, actives largely listed as inhibitors; 220,000 compounds, 7.3% hits; P00352;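 further: potency means the concentration at half of the fitted maximal effect; plate controls were no enzyme wells and a reference inhibitor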
Active calls of the source: *; ? = inconclusive; nt = not tested or not shown; [ ] = dose if it differs, or a comment. Unless noted, the call rests on the fitted dose curve; in most records, active means well fitted inhibition curve with a large enough effect (not every such curve was filed as active); inconclusive means small, poorly fitted or top-dose-only effect, or another doubt; inactive means no such curve, though single readings can be large or run the other way. Unless noted, on the % scale 0 is the no-effect control and ±100 the full control effect.

SMILES	HPGD block	ALOX12 inhib	LMNA splice mod	PNC inhibitor	ALDH1A1 inh
O=C(CN1C(=O)CCc2cc(S(=O)(=O)N3CCOCC3)ccc21)Nc1cccc(Cl)c1	nt	nt	-2.7%[46 µM]	nt	nt
c1cnc2ccc(C(c3nnnn3C3CCCCC3)N3CCCCC3)cc2c1 (configuration not stated)	-12.5%	-3.2%	-2.4%	-100.0*	?
O=C(CCCSc1nnnn1-c1ccccc1)c1ccc(F)cc1	-16.4%	-2.9%	-5.2%	-22.0	1.26µM*
CCOC(=O)c1ccc(-n2c(C)nc3c(cnn3-c3ccccc3Cl)c2=O)cc1	-2.7%	-5.8%	-4.3%	-113.4*	?
COCCCNC(=O)c1ccc(N(C)S(C)(=O)=O)cc1	-12.7%	-0.3%	5.8%	?	-4.0%
Cc1cccn2c(=O)c3cc(C(=O)NCCc4ccccc4)c(=N)n(CCCn4ccnc4)c3nc12	nt	-12.7%	-13.5%	38.5	5.62µM*
Brc1ccc2nc(-c3cccs3)c(NCC3CCCO3)n2c1 (configuration not stated)	nt	nt	?	nt	7.94µM*
O=C(Nc1ccc(C(=O)N2CCOCC2)cc1)Nc1cccc(Cl)c1	28.2µM*	-2.0%	?	115.6	22.1%
Cc1ccccc1NC(=O)Cc1nc(CCl)cs1	20µM*	3.0%	4.6%	?	11.2µM*
CCN(CC)CCCNC(=O)c1ccc(-n2c(=O)c(=O)[nH]c3ccccc32)cc1	-2.9%	2.9%	nt	nt	0.3%
COc1ccc(C2=CC(=O)N(Nc3ccccc3)C2=O)cc1	nt	nt	?	nt	-5.4%
Cc1cccc(C(c2sc3nc(-c4ccco4)nn3c2O)N2CCN(c3ccccc3)CC2)c1 (configuration not stated)	nt	nt	-14.2%[46 µM]	nt	nt
O=C(CCN1C(=O)c2ccccc2C1=O)Nc1ccccn1	-5.7%	-1.8%	0.6%	-87.5*	-14.3%
O=Nc1ccc(NO)cc1	-24.6%	-5.8%	nt	nt	10µM*
CC1CCc2c(sc3nc(SCC(=O)NCc4ccco4)nc(N)c23)C1 (configuration not stated)	14.1µM*	-13.1%	?	-9.5	5.2%
O=C(NC1CCCC1)C(c1cccs1)N(Cc1ccco1)C(=O)c1csnn1 (configuration not stated)	-17.5%	-1.0%	1.7%	?	?
COC(=O)c1ccc(N2C(=O)CC(N3CCOCC3)C2=O)cc1 (configuration not stated)	-7.0%	-0.9%	4.3%	?	28.2µM*
Cn1cnnc1SCC(=O)Nc1ccc2nc(SCc3ccccc3F)sc2c1	-24.3%	5.1%	-18.1%	-12.9	12.6µM*
O=C(COc1ccccc1)NC(=S)N1CCc2ccccc21	-23.0%	-2.3%	0.2%	-25.9	?
O=C(N/N=C1/C[C@@H](O)[C@@H](O)[C@@H]2[C@@H]3C(=O)N(Cc4ccc5c(c4)OCO5)C(=O)[C@H]3CC[C@H]12)OCc1ccccc1	nt	nt	nt	nt	-3.8%[13.5 µM]
COc1ccc(OCCOCCOc2ccc(C)cc2[N+](=O)[O-])cc1	?	-4.0%	-1.3%	18.5	25.1µM*
Cn1cnnc1Sc1ccc(/C=C(\CCC(=O)O)c2nc3ccccc3s2)cc1[N+](=O)[O-]	nt	nt	nt	nt	11.9µM*
COc1ccccc1-c1cc(C(F)(F)F)nc(S(C)(=O)=O)n1	25.1µM*	2.1%	?	?	-4.4%
COc1cccc(C2=CC(c3ccccc3F)n3ncc(C(=O)Nc4ccc(C)cc4)c3N2)c1 (configuration not stated)	nt	nt	10.2%[46 µM]	nt	nt
O=C(CN1C(=O)CCS(=O)(=O)c2ccccc21)Nc1ccc2c(c1)OCCO2	-9.5%	-3.6%	-12.3%	-100.0*	10.1%
SMILES	HPGD block	ALOX12 inhib	LMNA splice mod	PNC inhibitor	ALDH1A1 inh
Nc1ccc(C(=O)OCC(=O)N2CCc3ccccc3C2)cc1[N+](=O)[O-]	12.6µM*	7.1%	8.1%	38.8	5.0%
COc1ccccc1-n1c(C)cc(C=O)c1C	-6.5%	3.1%	-1.6%	2.0	14.1µM*
CCN1CCN(c2nc3c(c(=O)[nH]c(=O)n3C)n2CCSc2nc3ccccc3s2)CC1	-7.4%	-4.1%	-5.8%	-16.3	6.7%
COc1cc(C2SCCCCCCCCCCSC(c3ccc(O)c(OC)c3)SCCCCCCCCCCS2)ccc1O (configuration not stated)	-3.3%	0.2%[11.4 µM]	nt	nt	7.9%[13.5 µM]
Cc1noc(C)c1CSc1nc2ccccc2c(=O)n1-c1ccc(F)cc1F	-10.7%	-8.6%	-15.9%	?	8.91µM*
CC(C)Cn1c(Br)nc2c1c(=O)n(CCC#N)c(=O)n2C	17.8µM*	-4.9%	?	-123.3*	-4.6%
FC(F)(F)c1nc(NCC2CCCO2)c2nnn(Cc3ccccc3Cl)c2n1 (configuration not stated)	nt	nt	nt	nt	-8.9%
C=CCN=C(C)C1=C(O)CCC1=O	-4.9%	-1.5%	1.2%	54.7	8.7%
Cc1ccc(SCC(=O)NCC2CCCO2)cc1 (configuration not stated)	nt	nt	nt	nt	5.2%
CCOc1[nH]c(/N=C/c2ccco2)c(C#N)c1C#N	?	-11.3%	-1.9%	23.1	20µM*
O=C(/C=C/c1cccc(Cl)c1)NCc1cccs1	31.6µM*	-1.4%	10.0%	13.1	-3.1%
COCCn1c(=S)[nH]c2cc(OC)c(OC)cc2c1=O	-8.8%	0.9%	-1.5%	?	31.6µM*
CCCC(=O)Nc1ccc(OCC(=O)OC)cc1	-4.2%	0.4%	4.0%	31.6	2.2%
O=C(N=C1c2ccccc2CN1c1cccc(Cl)c1)c1cccnc1	-4.0%	-1.5%	-5.2%	3.5	2.1%
CCC=O	-5.0%	-3.1%	nt	nt	?
O=C(O)c1ccccc1NS(=O)(=O)c1ccc(F)c(Cl)c1	-6.8%	0.0%	nt	nt	6.3%
Brc1ccc(N/N=C(/N=Nc2nn[nH]n2)c2ccccc2)cc1	nt	nt	?	nt	14.1µM*
CCc1cccc(C)c1NC(=O)CSc1n[nH]c(-c2ccccc2)n1	nt	nt	-3.0%[46 µM]	nt	nt
Cc1cc(C(=O)NCC(=O)O)c(C)o1	-11.8%	3.4%	14.3%	14.6	3.5%
COc1ccc2cc(CN(Cc3cccs3)Cc3nnnn3Cc3ccccc3)c(=O)[nH]c2c1	-27.5%	-18.8%	?	25.0	2µM*
Cc1nn2c(C)c(C(=O)NCc3ccco3)cnc2c1-c1ccccc1	nt	nt	10.5%[46 µM]	nt	nt
COCCNC(=S)N/N=C1\CC(C)CC(C)(C)C1 (configuration not stated)	nt	nt	?	nt	8.91µM*
CCC[C@@H]1C[C@@]1(CCC)C(NC(=O)c1cccs1)c1ccc(Cl)cc1 (some centres not stated)	-9.1%	-0.2%	nt	nt	8.7%
COc1ccccc1NC(=S)NC(=O)/C=C/c1ccco1	28.2µM*	?	-21.6%	4.3	25.1µM*
CCN1C(=O)c2ccc(C(=O)Nc3nccs3)cc2C1=O	-8.4%	-2.9%	3.4%	?	4.47µM*
O=S(=O)(CCc1ccccc1)/N=C/c1cccs1	-17.3%	-0.2%	-3.9%	-103.0*	?
O=C(CN1C=NS(=O)(=O)c2ccc(C(F)(F)F)cc21)Nc1cccc(C(F)(F)F)c1	nt	nt	-9.8%[46 µM]	nt	nt
Cc1ccc(NC2=Nc3ccccc3CC2)cc1	31.6µM*	-8.6%	-5.7%	34.2	-0.9%
CC1CC(C)CN(CCCSc2ccccc2)C1 (configuration not stated)	-6.4%	3.1%	6.0%	28.3	23.8µM*
